Measurements reported in PubChem BioAssay (NCI).
Compounds without any hit were thinned out: in the full panel of roughly 83,000, 20% have a hit.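 Percent growth is the endpoint: 0 to 100 indicates growth inhibition (40 means 60% inhibition), 0 means no net growth, and negative values indicate cell death.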 A number with no mark means an inactive call. Active and inactive are the calls of the source. How the source made its calls: active means growth percent below 10; inactive means the rest.

Tested on: SR leukemia
Test: NCI-60 one-dose screen, 48 h (100 = growth as untreated, 0 = no growth, -100 = all killed)
Details: 10 µM unless noted

Row | Compound | growth
1 | COc1cc(C2CC(c3ccc(C(F)(F)F)cc3)=Nc3c(N)nc(N)nc3N2)ccc1Oc1nc(Nc2ccc(F)cc2)nc(N(C)C)n1 (centres undefined) | -25.2% (active)
2 | COc1ccc2[nH]c(=O)c(CSc3ccccc3Nc3nccc(-c4ccc5c(c4)OCO5)n3)cc2c1 | 67.3%
3 | Cc1cc(=O)oc2cc(OCC(O)CNN3C(=O)c4cccc5c(N6CCN(C)CC6)ccc(c45)C3=O)ccc12 (centres undefined) | 81.1%
4 | CC[C@]12C=CCN3CC[C@]4(C(=C(C(=O)OC)C1)Nc1cc(OC)c([C@@H]5[C@H]6O[C@H]6[C@@]6(CC)CC(C(=O)OC)=C7Nc8cc(OC)ccc8[C@@]78CCN5[C@@H]68)cc14)[C@@H]32 | 5.93% (active)
5 | C#CCCCNCCNc1ccnc2cc(Cl)ccc12 | 2.22% (active)
6 | CCOC(=O)/C(F)=C/C1CC1C(c1ccccc1)c1ccccc1 (centres undefined) | 63.3%
7 | S=C(NCCc1ccccc1)Nc1ccc(OCc2nc3ccc(Cl)cc3[nH]2)cc1 | -7.42% (active)
8 | Cc1ccc(C(=O)C[n+]2cccc3c4ccccc4ccc32)cc1 | 2.32% (active)
9 | CCCn1c(NC(=O)c2cccc(C(N)=O)c2)nc2cc(CN3CCCCC3)ccc21 | 41.5%
10 | CCC(=O)c1c2c(c3ccc4c5ccccc5ccc4n13)C(=O)c1ccccc1C2=O | 71.8%
11 | O=C1/C(=C/c2cnc(-c3ccccc3)s2)SC(=S)N1Cc1ccc2c(c1)OCO2 | 67.5%
12 | O=c1[nH]c2ccccc2cc1COc1ccc(Nc2nccc(-c3ccc(Cl)cc3)n2)cc1 | 103%
13 | O=C(/C=C1\C(=O)N(Cc2ccccc2)c2ccccc21)c1cc2ccccc2oc1=O | 22.5%
14 | COc1ccc(NC(=O)Cn2c(/C=C/c3cccc(Br)c3)nc3ccccc3c2=O)cc1 | 78.3%
15 | O=c1ccc(Cn2c(C(F)(F)F)cc3c(Cl)ncnc32)c[nH]1 | -53.9% (active)
16 | CCCCC[C@@H]1C/C=C(\C)[C@@H](O)C(C)(C)C(=O)[C@@H](C)/C=C(\C)[C@@H]2C[C@H](O)C[C@](O)(CC(=O)O1)O2 | 17.1%
17 | COc1cc(NC(=O)CSc2nnc(-c3ccc(-c4nc5ccc(Cl)cc5[nH]4)cc3)o2)cc(OC)c1OC | 35.7%
18 | Cc1ccc(C2CC(c3ccc(S(=O)(=O)NCCNc4nc(N(C)C)nc(N5CCOCC5)n4)cc3)=Nc3c(N)nc(N)nc3N2)cc1 (centres undefined) | 1.45% (active)
19 | CCCCNC(=S)Nc1ccc(OCc2nc3ccc(Cl)cc3[nH]2)cc1 | 2.29% (active)
20 | Nc1nn2c(-c3cc4cc(Br)ccc4oc3=O)ccnc2c1N=Nc1ccc(S(N)(=O)=O)cc1 | 74.4%
21 | OCCn1cc(-c2nc3ccc4[nH]ncc4c3c3c2CCCC3)cn1 | -3.53% (active)
22 | CN(C)CCCc1ccc(Nc2cnn(C)c(=O)c2Cl)cc1 | 62.2%
23 | Nc1cc2ccccc2c(=O)n1NC(=O)c1ccccc1 | 84.3%
24 | Cn1cc(-c2cc(N)n3nc(-c4c[nH]c5ccccc45)cc3n2)c2cc(Cl)ccc21 | 20%
25 | O=C(NC(=S)N1CCN(c2ncnc3c2cnn3-c2ccccc2)CC1)c1ccc(Br)cc1 | 14.1%
26 | O=C(N/N=C/c1ccc(B(O)O)s1)c1[nH]c2ccc(Br)cc2c1-c1ccccc1 | -22.6% (active)

Tested on: RPMI-8226 leukemia
Test: as above
Details: 10 µM unless noted

Row | Compound | growth
27 | CCCCNc1ccc2c3c(cccc13)C(=O)N(c1cccc(-c3nn(-c4ccccc4)cc3-c3nc4ccccc4s3)c1)C2=O | 95.3%
28 | COc1ccc(-c2cc(-c3cc(OC)c(OC)c(OC)c3)[nH]c(=O)c2C#N)cc1 | 72.2%
29 | COc1cc(C2CC(c3ccc(Cl)cc3)=Nc3c(N)nc(N)nc3N2)ccc1Oc1nc(Nc2ccc(F)cc2)nc(N(C)C)n1 (centres undefined) | 15%
30 | O=C(O)CC1S/C(=N/N=C/c2nc3ccccc3s2)NC1=O (centres undefined) | 88.8%
31 | Cc1ccc(S(=O)(=O)N(CCn2ccnc2[N+](=O)[O-])CCn2ccnc2[N+](=O)[O-])cc1 | 102%
32 | N#CCc1nnc(NC(=O)c2ccc(-n3c(=O)[nH]c4ccccc4c3=O)cc2)s1 | 111%
33 | O=C(N/N=C/c1ccc(Br)o1)c1[nH]c2ccc(Br)cc2c1-c1ccccc1 | 10.6%
34 | COc1ccc(N=Nc2c(N)nn3c(-c4ccc([N+](=O)[O-])cc4)ccnc23)cc1 | 94%
35 | Cn1cc(-c2cc(N)n3nc(-c4c[nH]c5ccc(Cl)cc45)cc3n2)c2cc(Br)cnc21 | -43.6% (active)
36 | CN1C(=O)C2(C(C#N)=C(c3ccc(Cl)cc3)Nc3c2c(-c2ccccc2)nn3-c2ccccc2)c2ccccc21 (centres undefined) | 60.3%
37 | Cc1nn(-c2ccccc2)c2nc(C)n(C(=O)N/N=C/c3ccccc3)c(=O)c12 | 103%
38 | CN1CCN(CCS(=O)(=O)Nc2cc(-c3ccc4ncnc(Nc5ccc(F)c(Cl)c5)c4c3)cnc2Cl)CC1 | 75.2%
39 | COc1cc(C2CC(c3ccc(C(F)(F)F)cc3)=Nc3c(N)nc(N)nc3N2)ccc1Oc1nc(Nc2ccc(F)cc2)nc(N(C)C)n1 (centres undefined) | 24.3%
40 | COc1ccc2[nH]c(=O)c(CSc3ccccc3Nc3nccc(-c4ccc5c(c4)OCO5)n3)cc2c1 | 68.2%
41 | Cc1cc(=O)oc2cc(OCC(O)CNN3C(=O)c4cccc5c(N6CCN(C)CC6)ccc(c45)C3=O)ccc12 (centres undefined) | 97.4%
42 | CC[C@]12C=CCN3CC[C@]4(C(=C(C(=O)OC)C1)Nc1cc(OC)c([C@@H]5[C@H]6O[C@H]6[C@@]6(CC)CC(C(=O)OC)=C7Nc8cc(OC)ccc8[C@@]78CCN5[C@@H]68)cc14)[C@@H]32 | 24.2%
43 | C#CCCCNCCNc1ccnc2cc(Cl)ccc12 | 47.9%
44 | CCOC(=O)/C(F)=C/C1CC1C(c1ccccc1)c1ccccc1 (centres undefined) | 69.5%
45 | S=C(NCCc1ccccc1)Nc1ccc(OCc2nc3ccc(Cl)cc3[nH]2)cc1 | 7.74% (active)

Row | Compound | growth
46 | Cc1ccc(C(=O)C[n+]2cccc3c4ccccc4ccc32)cc1 | 4.63% (active)
47 | CCCn1c(NC(=O)c2cccc(C(N)=O)c2)nc2cc(CN3CCCCC3)ccc21 | 80.7%
48 | CCC(=O)c1c2c(c3ccc4c5ccccc5ccc4n13)C(=O)c1ccccc1C2=O | 95.8%
49 | O=C1/C(=C/c2cnc(-c3ccccc3)s2)SC(=S)N1Cc1ccc2c(c1)OCO2 | 110%
50 | O=c1[nH]c2ccccc2cc1COc1ccc(Nc2nccc(-c3ccc(Cl)cc3)n2)cc1 | 108%
51 | O=C(/C=C1\C(=O)N(Cc2ccccc2)c2ccccc21)c1cc2ccccc2oc1=O | 98.8%
52 | COc1ccc(NC(=O)Cn2c(/C=C/c3cccc(Br)c3)nc3ccccc3c2=O)cc1 | 42.5%
53 | O=c1ccc(Cn2c(C(F)(F)F)cc3c(Cl)ncnc32)c[nH]1 | 81.1%
54 | CCCCC[C@@H]1C/C=C(\C)[C@@H](O)C(C)(C)C(=O)[C@@H](C)/C=C(\C)[C@@H]2C[C@H](O)C[C@](O)(CC(=O)O1)O2 | 8.23% (active)
55 | COc1cc(NC(=O)CSc2nnc(-c3ccc(-c4nc5ccc(Cl)cc5[nH]4)cc3)o2)cc(OC)c1OC | 25%
56 | Cc1ccc(C2CC(c3ccc(S(=O)(=O)NCCNc4nc(N(C)C)nc(N5CCOCC5)n4)cc3)=Nc3c(N)nc(N)nc3N2)cc1 (centres undefined) | 23.4%
57 | CCCCNC(=S)Nc1ccc(OCc2nc3ccc(Cl)cc3[nH]2)cc1 | -0.388% (active)
58 | Nc1nn2c(-c3cc4cc(Br)ccc4oc3=O)ccnc2c1N=Nc1ccc(S(N)(=O)=O)cc1 | 109%
59 | OCCn1cc(-c2nc3ccc4[nH]ncc4c3c3c2CCCC3)cn1 | 31.4%
60 | CN(C)CCCc1ccc(Nc2cnn(C)c(=O)c2Cl)cc1 | 102%
61 | Nc1cc2ccccc2c(=O)n1NC(=O)c1ccccc1 | 94.2%
62 | Cn1cc(-c2cc(N)n3nc(-c4c[nH]c5ccccc45)cc3n2)c2cc(Cl)ccc21 | -7.08% (active)
63 | O=C(NC(=S)N1CCN(c2ncnc3c2cnn3-c2ccccc2)CC1)c1ccc(Br)cc1 | 83.4%
64 | O=C(N/N=C/c1ccc(B(O)O)s1)c1[nH]c2ccc(Br)cc2c1-c1ccccc1 | 0.974% (active)
